Measurements taken from PubChem BioAssay (NCI).
This is part of a sample that, as a whole, favours compounds with a hit. Of some 79,000 tested, about 15% had one in any assay. Active and inactive are the calls of the source. Cut-off read from the data, not from the text of the source: active = growth inhibition above about 70%; inactive = the rest.

Columns and labels:
[1] = NCI Yeast Anticancer Drug Screen. Data for the rad50 strain (AID 155);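 note: 0% = growth of vehicle-only cultures of the same strain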; settings: S. cerevisiae rad50 strain growth inhibition; at 50.0 µM; stronger effect = higher value
How it was run: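 Yeast carrying a defined DNA repair defect were exposed to test compounds, and growth was compared with vehicle-treated controls to give percent inhibition.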

[2] = NCI Yeast Anticancer Drug Screen. Data for the mec2-1 strain (AID 157); settings: S. cerevisiae mec2-1 strain, at 50.0 µM, stronger effect = higher value
How it was run: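 Each compound was tested on mec2-1 yeast, a strain altered in DNA damage repair or cell cycle control. Growth inhibition is reported relative to vehicle.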

[3] = NCI Yeast Anticancer Drug Screen. Data for the sgs1 mgt1 strain (AID 161);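 note: 0% = growth of cultures given vehicle only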; settings: S. cerevisiae sgs1 mgt1 strain, at 50.0 µM, stronger effect = higher value
How it was run: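 Test agents were incubated with a DNA-repair-mutant yeast strain. Growth was then read and compared against vehicle-treated controls.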

[4] = NCI Yeast Anticancer Drug Screen. Data for the cln2 rad14 strain (AID 165);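 note: 0% = growth equal to vehicle treated cultures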; settings: S. cerevisiae cln2 rad14 strain, at 50.0 µM, stronger effect = higher value
How it was run: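 Test compounds were added to cln2 rad14 yeast cultures; inhibition of growth was then determined by comparison with vehicle treatment.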

[5] = NCI Yeast Anticancer Drug Screen. Data for the bub3 strain (AID 167); settings: S. cerevisiae bub3 mutant strain, at 50.0 µM, stronger effect = higher value
How it was run: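 Compounds were applied to a genetically altered yeast strain carrying a cell-cycle control defect. Growth inhibition was scored against vehicle-treated controls.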

[6] = NCI Yeast Anticancer Drug Screen. Data for the mlh1 rad18 strain (AID 175); settings: S. cerevisiae mlh1 rad18 strain growth inhibition; at 50.0 µM; stronger effect = higher value
How it was run: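 Inhibition values reflect reduced growth of mutant yeast versus vehicle-treated controls following compound exposure; the mutations affect DNA damage repair.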

Measured: growth inhibition

COc1cc(C)ccc1C(=O)C[n+]1ccc2ccccc2c1
inactive: [1] -41.3% | [2] -1.35% | [3] -25.9% | [4] -56.1% | [5] -1.55% | [6] -2.5%

CC1OC(OC2C(OC(=O)[C@@H]3CC(C)(C)C[C@@H]4C5=CC[C@@H]6[C@@]7(C)C[C@H](O)[C@H](OC8OC(CO)C(O)C(O)C8O)[C@@](C)(CO)C7[C@H](O)C[C@@]6(C)[C@]5(C)C[C@@H](O)[C@H]43)OCC(O)C2O)C(O)C(O)C1O (stereo partly specified)
inactive: [1] -23.9% | [2] -21.6% | [3] -9.35% | [4] 13.2% | [5] 1% | [6] -49.7%

Cc1ccc(NC(=O)CC(=O)CC(C)C)cc1C
inactive: [1] -22.2% | [2] -24.8% | [3] -17.4% | [4] 0.75% | [5] -37% | [6] -10.8%

CC1(CO)CCCC2(C)C3=CC(=O)CCC3CCC12 (stereo unspecified)
inactive: [1] -6.7% | [2] -1.9% | [3] -12.8% | [4] -0.35% | [5] -8.95% | [6] -3.15%

O=C(OCCN1CCOCC1)c1cc2ccccc2oc1=O
inactive: [1] 1.8% | [2] 2.65% | [3] 6.35% | [4] -45.7% | [5] -0.2% | [6] -2.65%

CCCCOC(=O)C1C(c2ccc(Cl)cc2)NC(c2ccc(Cl)cc2)C(C(=O)OCCCC)S1(=O)=O (stereo unspecified)
inactive: [1] -28.2% | [2] -15.1% | [3] -14.5% | [4] -1.4% | [5] -2.35% | [6] -45.2%

CCCCCCCCN(c1ccc(C(=O)NC(CCC(=O)OCC)C(=O)OCC)cc1)S(=O)(=O)c1ccc(C)cc1 (stereo unspecified)
inactive: [1] -14.6% | [2] -4.5% | [3] -18.9% | [4] -24.6% | [5] -3.6% | [6] -12.2%

Nc1ccc(N=Nc2c(S(=O)(=O)O)cc3cc(S(=O)(=O)O)cc(O)c3c2O)cc1
inactive: [1] -30.8% | [2] -16.4% | [3] -29.5% | [4] -23.9% | [5] 6.55% | [6] 10.8%

O=[N+]([O-])c1ccc(O)c(O)c1
inactive: [1] -23.6% | [2] -1.7% | [3] -10% | [4] 12.8% | [5] 5.6% | [6] -6.85%

CCc1cc(COC(C)=O)on1
inactive: [1] 5.35% | [2] -18.5% | [3] -8.4% | [4] -35.9% | [5] -1.9% | [6] -2.6%

CCCN(CCC)CC(O)c1cccc2c1cc(Cl)c1ccccc12 (stereo unspecified)
active: [1] 99.6% | [2] 99.7% | [3] 99.8% | [4] 99% | [5] 91.3% | [6] 99.7%

CC1OS(=O)(=O)CS(=O)(=O)OC1C (stereo unspecified)
inactive: [1] -50.1% | [2] -24.9% | [3] -12.8% | [4] -61.4% | [5] 4.8% | [6] -6.15%

CC(=O)Nc1ccc(SC#N)c2c(NC(C)=O)cccc12
inactive: [1] 44.6% | [2] 27.5% | [3] 56.5% | [4] 27.6% | [5] 30.4% | [6] 47.7%

CCN(CC)CCn1c2ccccc2c(=O)c2c(O)ccc(O)c21
inactive: [1] 14.8% | [2] -1.3% | [3] 3.35% | [4] 4.45% | [5] 6.95% | [6] -0.55%

Cc1ccc(S(=O)(=O)NCCC(Cl)(Cl)Cl)cc1
inactive: [1] 21.6% | [2] 6.8% | [3] 1.05% | [4] 1.2% | [5] 38% | [6] 27.7%

C[N+](C)(C)c1cc2c(nn1)Nc1ccccc1S2
inactive: [1] 17.4% | [2] 3.8% | [3] -2.75% | [4] 14.7% | [5] -17.8% | [6] 8.35%

CCc1nnc(-c2nsc3ccccc23)s1
inactive: [1] 38.5% | [2] -22.9% | [3] 6.4% | [4] -12.8% | [5] 15.8% | [6] 23.3%

C=CC(C/C(C)=N/Nc1ccc([N+](=O)[O-])cc1[N+](=O)[O-])c1ccccc1 (stereo unspecified)
inactive: [1] -17.7% | [2] -4.85% | [3] -17.6% | [4] -54.4% | [5] -19.6% | [6] -8%

NCCCOCCO
inactive: [1] -2.9% | [2] -0.5% | [3] -8.4% | [4] 8.3% | [5] 16.4% | [6] 4.35%

O=C(CCl)Nc1cc(C(F)(F)F)ccc1Cl
inactive: [1] -0.15% | [2] 1.75% | [3] 18.1% | [4] 4.85% | [5] 23.9% | [6] 1.15%

CC[N+]1(C)CCOCC1
inactive: [1] -13.7% | [2] 3.35% | [3] -8.65% | [4] -21.9% | [5] -5.2% | [6] -8.15%
